From PubChem BioAssay
Active and inactive are the calls of the source.

Experiments:
[1] = optical density shifts of acrAB sulA E. coli – strain DRC41, OD650, 48 h, E. coli filamentation inducer project, primary screen (AID 1152); settings: higher = more signal, called active from +8 up or from −8 down;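 note: E. coli MC1000 strain DRC41 lacking acrAB efflux pump and sulA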
[2] = probe aLefty1 binding on compound microarray – biochemical, small-molecule microarray, 635/667 nm fluorescence, primary screen (AID 1153); settings: higher = more signal;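 note: score merges spot fluorescence with signal-to-noise ratio from the scanned slide images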
[3] = plasmodial surface anion channel blockers, osmotic lysis – cell-based, P. falciparum Indochina, OD700, 1 h, primary screen (AID 1154); settings: P. falciparum Indochina infected RBC osmotic lysis, higher = more signal, called active from +8 up or from −8 down
[4] = plasmodial surface anion channel blockers, osmotic lysis – cell-based, P. falciparum Indochina, OD700, 2 h, primary screen (AID 1155);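 note: lysis reports solute entry through the parasite surface anion channel PSAC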; settings: P. falciparum Indochina infected erythrocytes, higher = more signal, called active from +8 up or from −8 down
[5] = changes in parasitized red cell lysis, either direction – P. falciparum Indochina, OD700, 3 h, PSAC antagonist project, primary screen (AID 1156); settings: P. falciparum-infected erythrocytes, osmotic lysis, higher = more signal, called active from +8 up or from −8 down
[6] = plasmodial surface anion channel blockers, osmotic lysis – cell-based, P. falciparum Indochina, OD700, 18 h, primary screen (AID 1157); settings: P. falciparum Indochina infected erythrocytes, osmotic lysis OD700, 18 h; higher = more signal, called active from +8 up or from −8 down
[7] = S6 kinase pathway phospho-S6 level changes – cell-based, A549, cytoblot, luminescence, serum-stimulated, primary screen (AID 1158); settings: 5 h, higher = more signal;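 note: serum-stimulated A549 lung adenocarcinoma cells; signal is phosphorylated S6 detected by cytoblot immunostaining with HRP secondary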
[8] = molecular target: NADPH oxidase 2 (Homo sapiens) (UniProt P04839); assay: compounds shifting NOX2 Amplex Red fluorescence – cell-based, HEK293-NOX2, PMA-stimulated, NOX inhibitor project, primary screen (AID 1159); settings: 45 min, higher = more signal, called active from +8 up or from −8 down; note: test concentration not given here
Chain of NADPH oxidase 2 (Homo sapiens) (P04839 whole entry, looked up): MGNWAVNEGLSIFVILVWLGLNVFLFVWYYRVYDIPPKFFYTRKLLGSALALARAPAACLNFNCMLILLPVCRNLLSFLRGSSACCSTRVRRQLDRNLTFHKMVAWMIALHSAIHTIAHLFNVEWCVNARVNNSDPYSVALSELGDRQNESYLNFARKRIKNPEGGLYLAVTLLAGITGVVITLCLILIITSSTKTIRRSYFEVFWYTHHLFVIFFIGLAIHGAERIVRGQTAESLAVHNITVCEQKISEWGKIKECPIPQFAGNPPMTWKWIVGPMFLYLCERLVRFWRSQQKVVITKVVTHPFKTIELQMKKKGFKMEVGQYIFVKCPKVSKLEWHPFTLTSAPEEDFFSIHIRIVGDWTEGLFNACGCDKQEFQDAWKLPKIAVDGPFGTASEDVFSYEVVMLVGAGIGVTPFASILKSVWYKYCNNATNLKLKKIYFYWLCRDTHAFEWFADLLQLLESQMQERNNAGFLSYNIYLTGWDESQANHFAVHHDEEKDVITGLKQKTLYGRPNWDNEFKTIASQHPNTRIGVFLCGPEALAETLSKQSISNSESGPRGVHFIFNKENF

[9] = molecular target: NADPH oxidase 4 (Homo sapiens) (UniProt Q9NPH5); assay: compounds shifting NOX4 Amplex Red fluorescence – cell-based, HEK293-NOX4, tetracycline-induced, NOX inhibitor project, primary screen (AID 1160); settings: HEK293-NOX4, Amplex Red H2O2 fluorescence, 45 min; higher = more signal, called active from +8 up or from −8 down
Chain of NADPH oxidase 4 (Homo sapiens) (Q9NPH5 whole entry, looked up): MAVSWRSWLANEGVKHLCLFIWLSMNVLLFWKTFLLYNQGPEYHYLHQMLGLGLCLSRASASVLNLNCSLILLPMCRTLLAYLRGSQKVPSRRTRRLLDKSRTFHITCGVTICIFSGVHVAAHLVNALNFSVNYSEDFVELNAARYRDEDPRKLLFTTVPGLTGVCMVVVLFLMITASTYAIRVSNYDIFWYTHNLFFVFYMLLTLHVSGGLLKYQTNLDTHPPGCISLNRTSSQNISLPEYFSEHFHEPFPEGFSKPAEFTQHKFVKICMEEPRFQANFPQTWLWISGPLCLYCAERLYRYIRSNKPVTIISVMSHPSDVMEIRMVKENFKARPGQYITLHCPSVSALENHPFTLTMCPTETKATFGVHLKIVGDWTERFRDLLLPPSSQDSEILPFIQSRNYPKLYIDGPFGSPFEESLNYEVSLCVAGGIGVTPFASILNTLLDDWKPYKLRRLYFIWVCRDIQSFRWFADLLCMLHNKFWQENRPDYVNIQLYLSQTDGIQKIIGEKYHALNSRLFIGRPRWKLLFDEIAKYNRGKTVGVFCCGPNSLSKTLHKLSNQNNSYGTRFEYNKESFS

[10] = molecular target: NADPH oxidase 5 (Homo sapiens) (UniProt Q96PH1); assay: compounds shifting NOX5 Amplex Red fluorescence – cell-based, HEK293-NOX5, NOX inhibitor project, primary screen (AID 1161); settings: HEK293-NOX5, ionomycin, 45 min, higher = more signal
Chain of NADPH oxidase 5 (Homo sapiens) (Q96PH1 whole entry, looked up): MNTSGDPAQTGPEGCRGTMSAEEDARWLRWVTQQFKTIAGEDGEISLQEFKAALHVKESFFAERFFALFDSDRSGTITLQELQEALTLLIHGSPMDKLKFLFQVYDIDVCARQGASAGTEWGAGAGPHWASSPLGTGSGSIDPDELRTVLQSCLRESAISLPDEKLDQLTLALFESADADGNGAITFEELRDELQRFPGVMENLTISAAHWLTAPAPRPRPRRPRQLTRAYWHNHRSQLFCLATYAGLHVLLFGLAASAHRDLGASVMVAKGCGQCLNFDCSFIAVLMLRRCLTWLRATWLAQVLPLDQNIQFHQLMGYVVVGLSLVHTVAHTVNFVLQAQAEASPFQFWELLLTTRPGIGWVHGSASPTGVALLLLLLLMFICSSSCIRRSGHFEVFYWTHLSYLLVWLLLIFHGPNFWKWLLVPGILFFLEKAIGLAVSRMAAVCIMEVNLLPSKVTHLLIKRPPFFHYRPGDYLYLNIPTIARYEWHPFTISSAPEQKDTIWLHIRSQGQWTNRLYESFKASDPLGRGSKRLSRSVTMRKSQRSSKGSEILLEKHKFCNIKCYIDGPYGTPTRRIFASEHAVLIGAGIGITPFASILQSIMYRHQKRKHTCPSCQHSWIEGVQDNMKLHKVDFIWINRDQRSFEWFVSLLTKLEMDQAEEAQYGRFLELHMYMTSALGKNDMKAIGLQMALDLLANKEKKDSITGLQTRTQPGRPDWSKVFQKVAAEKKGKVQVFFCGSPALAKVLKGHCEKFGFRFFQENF

Row | SMILES | z-score [1] | composite z-score [2] | z-score [3] | z-score [4] | z-score [5] | z-score [6] | z-score [7] | z-score [8] | z-score [9] | z-score [10]
1 | C=C(CCCC)/C(=C/C[C@@H](OC(C)=O)c1ccc(OCCO)cc1)c1cc(C(=O)OC)ccc1OC | -0.195 (inactive) | -0.0518 | 23.7 (active) | 6.34 (inactive) | 1.86 (inactive) | 1.19 (inactive) | -0.265 | -0.958 (inactive) | -1.43 (inactive) | -1.98
2 | O=C1NC(=O)C2C1C=CC(C(O)C(O)CO)N2Nc1ccccn1 (stereo not given) | -0.0393 (inactive) | 0.586 | 0.0087 (inactive) | 0.0339 (inactive) | -0.489 (inactive) | -0.145 (inactive) | 1.14 | -0.193 (inactive) | -0.921 (inactive) | -0.339
3 | COc1c(C)cc(-c2cc3c(c(CCc4ccccc4)n2)[Si](C(C)C)(C(C)C)O[C@H]3c2ccccc2)cc1C | -1.05 (inactive) | -0.147 | 4.98 (inactive) | 2.59 (inactive) | 0.576 (inactive) | 1.09 (inactive) | -0.673 | 0.283 (inactive) | 1.11 (inactive) | 0.201
4 | CCCC=C(CCC)[C@@H](NC(=O)c1ccc(C(=O)OC)cc1)c1ccc(C(=O)OC)cc1 | -1.99 (inactive) | 0.211 | 0.67 (inactive) | 0.409 (inactive) | 1.33 (inactive) | 0.618 (inactive) | -0.574 | -0.542 (inactive) | -3.29 (inactive) | 1.5
5 | COCCOC(=O)N1C(=O)[C@@]2(c3cc(C#CC4(O)CCCCCC4)ccc31)[C@H](C(N)=O)[C@H]1C(=O)O[C@H](c3ccccc3)[C@H](c3ccccc3)N1[C@@H]2c1ccc(OCCO)cc1 | -0.0172 (inactive) | 0.0861 | 3.59 (inactive) | 1.45 (inactive) | 0.843 (inactive) | 1.01 (inactive) | 0.0826 | 1.52 (inactive) | 0.984 (inactive) | 0.923
6 | COc1ccc([Si](C)(C)[C@H]2[C@H](CC(=O)N3CCC[C@H]3CO)O[C@@]3(C(=O)N(Cc4cccc(N5CCCCC5=O)c4)c4ccccc43)[C@@H]2C)cc1 | 0.499 (inactive) | 0.0799 | 4.11 (inactive) | 0.57 (inactive) | 0.318 (inactive) | 0.525 (inactive) | -0.438 | 1.45 (inactive) | 1.44 (inactive) | 4.92
7 | [N-]=[N+]=NCc1ccccc1[C@H]1OC(c2ccc(OCCCO)cc2)=N[C@@]1(CCS(=O)(=O)c1ccccc1)C(=O)O | -0.123 (inactive) | 0.328 | 20.5 (active) | 6 (inactive) | 0.471 (inactive) | 1.06 (inactive) | -0.497 | 1.09 (inactive) | 1.09 (inactive) | 2.1
8 | C=CCN1C(=O)[C@]2(O[C@H](CCO)[C@@H]([Si](C)(C)c3ccc(OC)cc3)[C@@H]2C)c2cc(N3C(=O)c4ccccc4Oc4ccccc43)ccc21 | -0.458 (inactive) | 0.568 | 6.17 (inactive) | 2.82 (inactive) | -0.512 (inactive) | 2.95 (inactive) | 0.695 | 0.0876 (inactive) | 0.945 (inactive) | -0.216
9 | C=CCNC(=O)[C@@H]1[C@H]2C(=O)O[C@H](c3ccccc3)[C@H](c3ccccc3)N2[C@H](c2ccc(O)cc2)[C@@]12C(=O)N(C(=O)OCCOC)c1ccc(C#CCC(C(=O)OC)C(=O)OC)cc12 | 1.17 (inactive) | 0.0026 | 2.41 (inactive) | 0.225 (inactive) | -0.451 (inactive) | 0.393 (inactive) | 0.0945 | 0.932 (inactive) | 0.584 (inactive) | 0.831
10 | CC(C)c1ccc(NN2C(C(O)C(C)c3ccccc3)C=CC3C(=O)N(c4ccccc4)C(=O)C32)cc1 (stereo not given) | -1.78 (inactive) | 1.24 | 0.187 (inactive) | 0.433 (inactive) | 0.215 (inactive) | 0.998 (inactive) | -1.44 | -0.818 (inactive) | -2.63 (inactive) | -4.03
11 | C=CCNC(=O)[C@H]1[C@@H]2C(=O)O[C@@H](c3ccccc3)[C@@H](c3ccccc3)N2[C@@H](c2ccc(OCCO)cc2)[C@]12C(=O)N(C(=O)OCCOC)c1ccc(C#CCC(C(=O)OC)C(=O)OC)cc12 | -0.335 (inactive) | 0.123 | 4.28 (inactive) | 1.28 (inactive) | 0.743 (inactive) | 0.656 (inactive) | -0.116 | 1.64 (inactive) | 0.791 (inactive) | 0.621
12 | CCCCCCc1nc(Cc2cc(OC)c(OC)c(OC)c2)c(C)c2c1[Si](C(C)C)(C(C)C)OC2 | 1.41 (inactive) | -0.0547 | 2.71 (inactive) | -0.23 (inactive) | 0.906 (inactive) | -0.471 (inactive) | 2.51 | -0.25 (inactive) | -0.588 (inactive) | -2.37
13 | CCCC[C@@H](O)C1=C(C)Cn2c(=O)n(-c3ccccc3)c(=O)n2[C@H]1CO | 3.02 (inactive) | -0.414 | -0.262 (inactive) | -0.957 (inactive) | -0.0398 (inactive) | -2.37 (inactive) | 0.916 | -0.943 (inactive) | 0.216 (inactive) | 0.616
